In PubChem BioAssay (NCATS) one finds Potency, activation and viability data, which are given here for 22 compounds.

Assay [1] has as its target Cellular tumor antigen p53 (Homo sapiens) (UniProt P04637). The assay is described as follows: Primary qHTS for small molecule compounds that upregulate eGFP-tagged delta133p53alpha (in N-terminal) cells. (AID 2060322). Further: nearly all actives have a fitted effect of over 75% in size. Further: potency means the concentration at half of the fitted maximal effect.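 On activation: series mostly up to about 56 µM; 0% = DMSO vehicle and 100% = reference activator.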 As to conditions: NCI-H358 eGFP-delta133p53alpha fluorescence, 24 h; activation: hits give high values. In outline: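 NCI-H358 cells pre-induced 24 h with 10 ng/ml doxycycline to express N-terminal eGFP-delta133p53alpha, then dosed 24 h at 37C without doxycycline; fixed, Hoechst-stained, GFP intensity by laser scanning cytometry, normalized to DMSO (0%) and 57.5 uM 5-azacytidine (100%).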
A general note: Quantitative high-throughput screening tests each substance at several concentrations.

Assay [2] is described as follows: BET inhibitor-based combinations targeting novel dependencies in MECOM-rearranged (r) AML: SET-2 cell line (AID 2202231). Further: nearly all actives have a fitted effect of over 35% in size. Further: potency means the concentration at half of the fitted maximal effect.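 On viability: plate controls were DMSO treated cells for no effect and wells without cells for full effect.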 As to conditions: SET-2 AML cells viability, CellTiter-Glo luminescence, 48 h; viability: hits give low values, concentration not given here. In outline: (§1)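 Readout: CellTiter-Glo luminescence. Exposure: 48 h, 11 concentrations, 500 cells/well. Metric: AUC and within-line Z-AUC after DMSO/empty-well normalization.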
(In general: In ATP-based viability assays light output follows the ATP content of the culture.)

A short description of assay [3]: BET inhibitor-based combinations targeting novel dependencies in MECOM-rearranged (r) AML: OCI-AML3 cell line (AID 2202232). Further: nearly all actives have a fitted effect of over 35% in size. Further: potency means the concentration at half of the fitted maximal effect. As to conditions: Potency: OCI-AML3 viability. In outline:
as §1

The nature of assay [4]: BET inhibitor-based combinations targeting novel dependencies in MECOM-rearranged (r) AML: MV-4-11 cell line (AID 2202233). Further: nearly all actives have a fitted effect of over 45% in size. Further: potency means the concentration at half of the fitted maximal effect. In outline: (§2)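 Seeding density was 500 cells/well, and drug exposure lasted 48 hr under standard culture conditions. Read-out used CellTiter-Glo reagent with a 15 min room-temperature incubation before luminescence measurement; AUC and Z-AUC summarize the normalized responses.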

The nature of assay [5]: BET inhibitor-based combinations targeting novel dependencies in MECOM-rearranged (r) AML: AML-191 cell line (AID 2202236; further: nearly all actives have a fitted effect of over 35% in size; further: potency means the concentration at half of the fitted maximal effect). In outline:
as §1

Assay [6] can be described thus: BET inhibitor-based combinations targeting novel dependencies in MECOM-rearranged (r) AML: AML-194 cell line (AID 2202237; further: nearly all actives have a fitted effect of over 40% in size; further: potency means the concentration at half of the fitted maximal effect). In outline:
as §1

Assay [7] in a line: BET inhibitor-based combinations targeting novel dependencies in MECOM-rearranged (r) AML: HNT-34 cell line (AID 2202234). Further: nearly all actives have a fitted effect of over 35% in size. Further: potency means the concentration at half of the fitted maximal effect. In outline: as §2
The nature of assay [8]: BET inhibitor-based combinations targeting novel dependencies in MECOM-rearranged (r) AML: UCSD-AML1 cell line (AID 2202235). Further: nearly all actives have a fitted effect of over 40% in size. Further: potency means the concentration at half of the fitted maximal effect. In outline: as §2
For assay [9], the target named is Aldehyde dehydrogenase, mitochondrial (Homo sapiens) (UniProt P05091). The assay can be described thus: qHTS for Inhibitors of the Aldehyde Dehydrogenase Family (ALDH2) Primary screen (AID 2061308).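 Further: plate controls were vehicle for no effect and reference inhibitor for full effect; nearly all actives have a fitted effect of over 55% in size.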
Assay [10] addresses Retinaldehyde dehydrogenase 3 (Homo sapiens) (UniProt P47895). The assay can be described thus: qHTS for Inhibitors of the Aldehyde Dehydrogenase Family (ALDH1A3) Primary screen (AID 2061315).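 Further: plate controls were DMSO vehicle for no effect and reference inhibitor for full effect.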
For assay [11], the target named is Cellular tumor antigen p53 (Homo sapiens) (UniProt P04637). The assay is described as follows: Primary qHTS for small molecule compounds that upregulate eGFP-tagged delta133p53alpha (in C-terminal) cells. (AID 2060324). Further: potency means the concentration at half of the fitted maximal effect. In outline:
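NCI-H358 cells pre-induced 24 h with 100 ng/ml doxycycline to express delta133p53alpha-eGFP, then dosed in doxycycline-free medium for 24 h at 37C. Fixed, Hoechst-stained; GFP intensity by laser scanning cytometry, normalized to DMSO wells.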

For assay [12], the target named is Aldehyde dehydrogenase, mitochondrial (Homo sapiens) (UniProt P05091). The assay is described as follows: qHTS for Inhibitors of the Aldehyde Dehydrogenase Family (ALDH2) Validation screens (AID 2061302; active means well fitted inhibition curve with a large enough effect; title and protocol of this record describe different tests;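 further: plate controls were DMSO vehicle for no effect and maximal DPI positive control response for full effect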).

Values joined by “and” are separate entries in the source; they are usually repeats but may differ in a detail not shown here. Identical values can stand only once. Results filed as inconclusive are left out. More than one record can exist for a structure, and the calls need not agree. Values without a mark were called inactive. Active and inactive are the calls of the source. Unless noted, the call rests on the fitted dose curve; in most records, active means well fitted curve in the direction sought with a large enough effect; inconclusive means small, poorly fitted or top-dose-only effect, or another doubt; inactive means no such curve, though single readings can be large; an effect the other way counts as inactive or inconclusive.

Cellular tumor antigen p53 (Homo sapiens), sequence (P04637 whole entry, looked up): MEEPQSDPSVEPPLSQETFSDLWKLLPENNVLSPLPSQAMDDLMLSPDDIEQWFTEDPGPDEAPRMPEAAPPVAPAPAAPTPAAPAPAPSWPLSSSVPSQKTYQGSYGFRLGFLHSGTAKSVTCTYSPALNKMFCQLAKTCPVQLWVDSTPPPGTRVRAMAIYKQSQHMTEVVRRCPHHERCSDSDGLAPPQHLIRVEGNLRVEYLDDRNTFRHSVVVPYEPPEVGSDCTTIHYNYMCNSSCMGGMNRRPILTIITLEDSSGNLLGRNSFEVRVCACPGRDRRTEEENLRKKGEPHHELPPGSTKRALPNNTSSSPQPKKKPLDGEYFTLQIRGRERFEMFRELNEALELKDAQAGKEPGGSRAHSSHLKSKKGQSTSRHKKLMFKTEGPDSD

Regarding `CC(=O)N(O)CCCCCNC(=O)CCC(=O)N(O)CCCCCNC(=O)CCC(=O)N(O)CCCCCN`, the Potency is 1.36 µM (active) in [1]; 20.9 µM (active) in assay [2]; 11.8 µM (active) in [3]; 11.8 µM (active) in [4]; 8.33 µM (active) in [5]; 9.34 µM (active) in [6]. The activation in assay [1] is 41.2%.

In the case of `COc1ncnc(NS(=O)(=O)c2ccc(N)cc2)c1OC`, the Potency in assay [1] was 27.3 µM (active). For the same compound, in assay [1], the activation is 26.8%. Besides, in [2], the viability is 116%. In addition, the Potency entry in assay [3], in assay [4], in assay [7], in assay [8], in [5] and in assay [6] was “inactive” each time.

As for `Cc1nc(N)sc1-c1ccnc(Nc2ccc(N3CCOCC3)cc2)n1`, the Potency was 26.9 µM (active) in assay [1]; 5.25 µM (active) in assay [2]; 11.8 µM (active) in [3]; 0.186 µM (active) in [4]; 2.35 µM (active) in assay [7]; 0.833 µM (active) in assay [8]. Moreover, the Potency is 7.42 µM (active) in [5] and 4.17 µM (active) in assay [6]. In assay [1], the activation is -1.52%. For the same compound, in assay [9], the Potency entry was “inactive”.

For `CCc1cccc(CC)c1NC(=O)N1Cc2[nH]nc(NC(=O)c3ccc(N4CCN(C)CC4)cc3)c2C1`, the Potency in assay [1] was 12.2 µM (active); in assay [4] it was 1.32 µM (active); in assay [7] it was 0.742 µM (active); in assay [8], 14.8 µM (active); in assay [5] it was 5.25 µM (active); in assay [6] it was 9.34 µM (active). Also, the activation in assay [1] was 5.63%. Moreover, the Potency result in [9] and in assay [10] was “inactive” throughout.

Regarding `NC1(C(=O)O)CC1`, in assay [1], the activation is -6.03%. In addition, in assay [11], the Potency entry was “inactive”.

Turning to `NC1CCN(O)C1=O` (stereo unspecified), in [1], the activation is -20%. Also, the Potency entry in assay [11] and in assay [12] was “inactive” in each case.

As to `Cc1cc2c(C(C)C)c(O)c(O)c(C=O)c2c(O)c1-c1c(C)cc2c(C(C)C)c(O)c(O)c(C=O)c2c1O`, the Potency is 24.6 µM (active) in assay [1]; 9.34 µM (active) in assay [3]; 9.34 µM (active) in assay [4]; 9.34 µM (active) in [7]; 9.34 µM (active) in assay [8]; 9.34 µM (active) in assay [5]. The Potency in [6] was 13.2 µM (active). Further, in [1], the activation was -36.4%.

As for `CNc1cc(NS(=O)(=O)c2ccc(N)cc2)nc(NC)n1`, the activation in [1] is -5.43%. Besides, the Potency result in assay [11] and in assay [12] was “inactive” throughout.

In the case of `O=C(CCCCCCC(=O)Nc1ccc([C@H]2O[C@@H](CSc3nc(-c4ccccc4)c(-c4ccccc4)o3)C[C@@H](c3ccc(CO)cc3)O2)cc1)NO`, in assay [1], the Potency was 5.36 µM (active) and the activation is 47.5%. In [9], the Potency result is “inactive”. Further, the viability in assay [2] is 106%. Besides, the Potency in assay [7] is 6.05 µM (active).

In the case of `Cc1c(-c2ccc(O)cc2)n(Cc2ccc(OCCN3CCCCCC3)cc2)c2ccc(O)cc12`, the Potency was 38.9 µM (active) in assay [1]; 23.5 µM (active) in [2]; 16.6 µM (active) in assay [3]; 16.6 µM (active) in assay [4]; 26.3 µM (active) in [6]. Moreover, the activation in assay [1] was -20.9%. Moreover, the Potency result in assay [8] is “inactive”.

In the case of `C[C@H](NC(=O)/C(C#N)=C/c1ccc(O)c(O)c1)c1ccccc1`, the activation in assay [1] is -11.2%. For the same compound, the Potency result in [11] was “inactive”.

`Oc1ccc(/C=C/c2ccc(/C=C/c3ccc(O)cc3)c(Br)c2)cc1`: the Potency in assay [1] was 3.38 µM (active). The Potency result in [11] is “inactive”.

In the case of `COc1ccc(-c2cc3ncc(C)n3c(Nc3ncccc3C(N)=O)n2)cc1OC`, in assay [1], the activation is 2.48%. In addition, the Potency in [11] is 10.7 µM (active).

Turning to `COC(=O)C1=C(C)NC(C)=C(C(=O)OC)C1c1ccccc1[N+](=O)[O-]`, the activation in [1] is -16.4% and -36.9%. Also, in assay [11], the Potency entry was “inactive”.

Take `C[C@H]1c2cccc(O)c2C(O)=C2C(=O)[C@]3(O)C(O)=C(C(N)=O)C(=O)[C@@H](N(C)C)[C@@H]3[C@@H](O)[C@@H]21`: the Potency in assay [1] is 15.5 µM (active) and 2.73 µM (active); in assay [7], 18.6 µM (active); in assay [5] it was 26.3 µM (active); in [6] it was 23.5 µM (active). Besides, the activation in assay [1] was -2.21%.

`Brc1c(Br)c(Br)c2n[nH]nc2c1Br`: the activation in assay [1] was -52.8%. For the same compound, the Potency entry in assay [11] is “inactive”.

`OCc1cc(C(O)CNCCCCCCOCCCCc2ccccc2)ccc1O` (stereo unspecified): the activation in assay [1] was 13.4% and 3.4%. The Potency entry in assay [11] is “inactive”.

On to `O=c1cc(-c2ccccc2)oc2c(O)c(O)ccc12`, for which the activation in assay [1] was -43.5%. Moreover, the Potency entry in assay [11] was “inactive”.

`CC1=C(CC(=O)O)c2cc(F)ccc2/C1=C\c1ccc(S(C)=O)cc1` (stereo unspecified): the activation in assay [1] was 19.2% and 25%. Further, the Potency result in [11] is “inactive”.

`Clc1ccccc1CN1CCc2sccc2C1`: the Potency in [1] was 17.2 µM (active). For the same compound, in [1], the activation is 16.7%. Moreover, the viability in assay [2] was 111%. Besides, the Potency entry in [3], in assay [7], in assay [8], in assay [5] and in [6] was “inactive” in each case.

`CC(C)[C@H](C(=O)Nc1ccc(C(=O)NO)cc1)c1ccccc1`: the Potency in assay [1] was 30.6 µM (active); in assay [3], 0.742 µM (active); in assay [4] it was 0.372 µM (active); in assay [7], 0.833 µM (active); in assay [8] it was 0.833 µM (active); in [6], 0.833 µM (active). Also, in assay [1], the activation is 66.7%.

Turning to `C=CC1(C)CC(=O)C2(O)C(C)(O1)C(OC(C)=O)C(O)C1C(C)(C)CCC(O)C12C` (stereo unspecified), the activation in assay [1] was -19.1%. Moreover, in assay [11], the Potency result was “inactive”.

In general, viability refers to a read-out of living cells in per cent, often relative to untreated cells.
